Experimental data: PubChem BioAssay
Activity calls are given as the source filed them.

Columns and labels:
Albumin (Bos taurus) = Albumin (Bos taurus) (UniProt P02769); experiment: compounds binding labelled BSA control protein – biochemical, small-molecule microarray, Alexa647 label, 635/667 nm fluorescence, artefact control for SMM control protein annotation, profiling panel (AID 1118); conditions: BSA-A647 binding, fluorescence 635 nm, higher = more signal;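 further: score merges 667 nm emission intensity and signal-to-noise per printed compound spot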
[1] = probe aXIP binding to arrayed compounds – biochemical, NeuroSMM set, 635/667 nm fluorescence, primary screen (AID 1119); conditions: small-molecule microarray, higher = more signal, called active from +8 up or from −8 down;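 further: probe is the protein aXip251-270 applied at 1 µg/mL to compound-printed slides; binding of probe to printed compounds measured as 667 nm fluorescence plus signal to noise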
[2] = probe aNOTCH3 binding on compound microarray – biochemical, small-molecule microarray, 635/667 nm fluorescence, primary screen (AID 1120); conditions: higher = more signal;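 further: probe is a biotin-tagged antibody raised against NOTCH3 rather than NOTCH3 protein; score merges spot fluorescence near 667 nm with spot signal to noise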
[3] = probe aNOTCH2 binding on compound microarray – biochemical, small-molecule microarray, 635/667 nm fluorescence, primary screen (AID 1121); conditions: higher = more signal;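 further: score merges feature fluorescence read at 667 nm with its signal to noise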
[4] = biological target: Carbonic anhydrase 2 (Homo sapiens) (UniProt P00918); experiment: compounds binding carbonic anhydrase 2 – biochemical, small-molecule microarray, Alexa647-labelled CAII, profiling panel (AID 1122); conditions: CAII-A647 binding fluorescence, higher = more signal
[5] = COS7 lysate on small-molecule microarray, probe aHis, 635 nm (AID 1123); conditions: COS7 cell lysate, fluorescence, higher = more signal;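 further: z-score combines 667nm fluorescence intensity with signal-to-noise per printed compound spot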
[6] = probe aLAP1 signal on lysate-treated microarray – cell lysate, small-molecule microarray, COS7 lysate, primary screen (AID 1124); conditions: probe aLAP1, fluorescence, higher = more signal;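 further: lysate comes from COS7 cells expressing LAP1 and is applied at 0.3 µg/mL; score merges spot fluorescence near 667 nm with signal-to-noise over triplicate slides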
Sam68 (KHDRBS1) = experiment: compounds binding KHDRBS1 protein – biochemical, small-molecule microarray, 635 nm fluorescence, primary screen (AID 1125); conditions: higher = more signal;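 further: score merges 667 nm channel intensity with signal to noise over triplicate slides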
[7] = system: Chordin-like protein 2 (CHRDL2); experiment: compounds binding chordin-like 2 – biochemical, small-molecule microarray, 635 nm fluorescence, primary screen (AID 1126); conditions: fluorescence 635 nm, higher = more signal;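 further: printed compound slides probed with Chrdl2 protein at 4 µg/mL for 1 h at 4 C; score merges 667 nm emission intensity with signal to noise over three replicate slides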
[8] = biological target: Concanavalin-A (Canavalia ensiformis) (UniProt P02866); experiment: compounds binding concanavalin A lectin – biochemical, small-molecule microarray, Alexa647 label, 635 nm, artefact control for SMM control protein annotation, primary screen (AID 1127); conditions: ConA-A647 binding fluorescence, higher = more signal;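 further: z combines 667 nm emission intensity with signal-to-noise across three replicate slides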
[9] = compounds binding Alexa647 anti-His antibody – biochemical, small-molecule microarray, 635 nm fluorescence, artefact control for SMM control protein annotation, primary screen (AID 1128); conditions: higher = more signal;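 further: score merges feature fluorescence with signal-to-noise for each printed compound spot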
[10] = system: Human papillomavirus type 1a E7 protein (residues 1-88); experiment: HPV1a E7 small-molecule binders, primary screen, biochemical, small-molecule microarray, residues 1-88, 635 nm (AID 1129); conditions: small-molecule microarray binding, fluorescence 635 nm; higher = more signal
[11] = biological target: Focal adhesion kinase 1 (Homo sapiens) (UniProt Q05397); experiment: PTK2 protein binding on printed compound slides – biochemical, small-molecule microarray, 635/667 nm fluorescence, BSA, DTT, primary screen (AID 1130); conditions: 635 nm fluorescence, higher = more signal;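 further: composite of spot emission at 667 nm and signal to noise over triplicate slides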
[12] = system: Fibrinogen (Alexa647-labelled); experiment: Alexa647-fibrinogen binding to printed small molecules – biochemical, small-molecule microarray, 635/667 nm fluorescence, artefact control for SMM control-protein annotation, profiling panel (AID 1131); conditions: fibrinogen-A647 binding fluorescence, higher = more signal;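 further: z-score merges 667 nm fluorescence with per-spot signal-to-noise over triplicate slides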
[13] = biological target: Follistatin (Homo sapiens) (UniProt P19883); experiment: FST protein binding to printed compounds – biochemical, small-molecule microarray, 635/667 nm fluorescence, primary screen (AID 1132); conditions: 635 nm fluorescence, higher = more signal
[14] = biological target: Fibroblast growth factor 2 (Homo sapiens) (UniProt P09038); experiment: basic fibroblast growth factor binding to printed compounds – biochemical, small-molecule microarray, 635/667 nm fluorescence, primary screen (AID 1133); conditions: FGF2, fluorescence 635/667, higher = more signal
[15] = JC-1 mitochondrial potential readout, lung cancer cells – cell-based, A549, JC-1 fluorescence, basal, 24 h, 100 nL, profiling panel (AID 1138); conditions: higher = more signal;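 further: A549 lung adenocarcinoma cells under basal conditions with no added stimulus; test concentration not given here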
Lefty1 = Lefty1 protein binding to printed compounds – biochemical, small-molecule microarray, 635/667 nm fluorescence, primary screen (AID 1139); conditions: fluorescence 635/667, higher = more signal
[16] = system: wheat germ agglutinin (Triticum aestivum), Alexa647-labelled; experiment: Alexa647-WGA lectin binding to printed small molecules – biochemical, small-molecule microarray, 635/667 nm fluorescence, artefact control for SMM control-protein annotation, profiling panel (AID 1140); conditions: WGA-A647 binding, 635 nm fluorescence, higher = more signal;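 further: score merges 667 nm feature emission with signal to noise over triplicate slides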
[17] = biological target: Luciferin 4-monooxygenase (Photinus pyralis) (UniProt P08659); experiment: inhibition of purified Photinus pyralis luciferase – biochemical, luminescence, purified enzyme, 2006 set, primary screen (AID 1141); conditions: purified firefly luciferase, SteadyGlo luminescence, 30 min; higher = more signal, called active from +8 up or from −8 down;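 further: cell-free assay with purified firefly luciferase at 100 ng per well in PBS; test concentration not given here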
Sequence of Luciferin 4-monooxygenase (Photinus pyralis) (P08659 whole entry, looked up): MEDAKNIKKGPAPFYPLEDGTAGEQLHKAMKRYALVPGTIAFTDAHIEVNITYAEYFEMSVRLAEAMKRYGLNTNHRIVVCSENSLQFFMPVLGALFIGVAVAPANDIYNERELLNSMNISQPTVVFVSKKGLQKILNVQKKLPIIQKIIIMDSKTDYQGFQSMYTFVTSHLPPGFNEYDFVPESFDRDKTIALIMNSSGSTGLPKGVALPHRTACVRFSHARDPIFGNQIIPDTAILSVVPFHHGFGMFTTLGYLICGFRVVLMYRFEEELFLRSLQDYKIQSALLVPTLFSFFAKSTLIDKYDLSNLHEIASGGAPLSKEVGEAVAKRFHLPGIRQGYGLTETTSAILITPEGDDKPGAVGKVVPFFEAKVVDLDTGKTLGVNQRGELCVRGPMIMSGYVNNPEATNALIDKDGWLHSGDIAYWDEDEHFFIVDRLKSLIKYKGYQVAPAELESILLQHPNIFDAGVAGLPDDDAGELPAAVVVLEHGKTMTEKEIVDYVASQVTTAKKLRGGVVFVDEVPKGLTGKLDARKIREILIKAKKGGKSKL

Sequence of Focal adhesion kinase 1 (Homo sapiens) (Q05397 whole entry, looked up): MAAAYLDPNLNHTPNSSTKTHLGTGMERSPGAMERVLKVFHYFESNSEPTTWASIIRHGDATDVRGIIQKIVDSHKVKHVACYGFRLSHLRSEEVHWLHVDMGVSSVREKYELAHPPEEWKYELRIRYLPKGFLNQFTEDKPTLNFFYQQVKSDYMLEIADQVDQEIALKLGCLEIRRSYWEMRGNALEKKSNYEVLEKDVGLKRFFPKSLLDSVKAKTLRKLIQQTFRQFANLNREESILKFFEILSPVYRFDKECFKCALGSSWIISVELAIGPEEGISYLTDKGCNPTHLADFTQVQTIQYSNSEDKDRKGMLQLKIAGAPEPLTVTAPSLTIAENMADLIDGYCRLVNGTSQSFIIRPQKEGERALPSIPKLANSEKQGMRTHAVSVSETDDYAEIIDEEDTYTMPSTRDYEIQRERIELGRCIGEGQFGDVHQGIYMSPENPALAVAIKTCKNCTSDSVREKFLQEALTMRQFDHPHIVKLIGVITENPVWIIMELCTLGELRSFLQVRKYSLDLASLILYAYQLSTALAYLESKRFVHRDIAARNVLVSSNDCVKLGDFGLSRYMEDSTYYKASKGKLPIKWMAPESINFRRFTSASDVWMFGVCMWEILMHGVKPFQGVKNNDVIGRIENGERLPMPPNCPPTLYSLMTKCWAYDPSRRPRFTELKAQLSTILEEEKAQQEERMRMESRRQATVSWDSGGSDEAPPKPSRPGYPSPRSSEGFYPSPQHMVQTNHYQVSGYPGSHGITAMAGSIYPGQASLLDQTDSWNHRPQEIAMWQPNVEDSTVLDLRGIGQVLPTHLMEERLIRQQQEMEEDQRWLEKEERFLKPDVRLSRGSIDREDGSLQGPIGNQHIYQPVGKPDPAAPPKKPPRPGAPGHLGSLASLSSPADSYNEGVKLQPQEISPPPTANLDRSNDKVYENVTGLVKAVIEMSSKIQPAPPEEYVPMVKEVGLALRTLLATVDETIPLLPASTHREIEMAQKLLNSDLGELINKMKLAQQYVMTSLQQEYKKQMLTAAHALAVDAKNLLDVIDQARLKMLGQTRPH
Sequence of Fibroblast growth factor 2 (Homo sapiens) (P09038 whole entry, looked up): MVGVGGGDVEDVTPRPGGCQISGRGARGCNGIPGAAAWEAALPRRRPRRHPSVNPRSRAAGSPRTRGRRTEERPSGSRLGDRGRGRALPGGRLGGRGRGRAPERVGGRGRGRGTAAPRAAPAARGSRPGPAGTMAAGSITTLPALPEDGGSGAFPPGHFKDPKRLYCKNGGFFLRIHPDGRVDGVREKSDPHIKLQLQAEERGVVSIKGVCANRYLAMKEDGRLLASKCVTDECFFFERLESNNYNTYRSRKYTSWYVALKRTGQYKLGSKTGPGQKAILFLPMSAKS
Sequence of Follistatin (Homo sapiens) (P19883 whole entry, looked up): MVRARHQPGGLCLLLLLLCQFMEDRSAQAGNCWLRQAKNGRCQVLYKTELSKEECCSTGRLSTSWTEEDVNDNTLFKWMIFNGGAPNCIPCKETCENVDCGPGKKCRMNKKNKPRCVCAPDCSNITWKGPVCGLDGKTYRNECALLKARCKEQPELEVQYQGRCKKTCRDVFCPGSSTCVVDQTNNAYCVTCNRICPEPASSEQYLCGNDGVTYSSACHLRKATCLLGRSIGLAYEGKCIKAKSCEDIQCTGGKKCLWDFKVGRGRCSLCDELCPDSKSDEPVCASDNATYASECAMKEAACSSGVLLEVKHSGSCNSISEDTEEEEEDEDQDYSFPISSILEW
Sequence of Albumin (Bos taurus) (P02769 whole entry, looked up): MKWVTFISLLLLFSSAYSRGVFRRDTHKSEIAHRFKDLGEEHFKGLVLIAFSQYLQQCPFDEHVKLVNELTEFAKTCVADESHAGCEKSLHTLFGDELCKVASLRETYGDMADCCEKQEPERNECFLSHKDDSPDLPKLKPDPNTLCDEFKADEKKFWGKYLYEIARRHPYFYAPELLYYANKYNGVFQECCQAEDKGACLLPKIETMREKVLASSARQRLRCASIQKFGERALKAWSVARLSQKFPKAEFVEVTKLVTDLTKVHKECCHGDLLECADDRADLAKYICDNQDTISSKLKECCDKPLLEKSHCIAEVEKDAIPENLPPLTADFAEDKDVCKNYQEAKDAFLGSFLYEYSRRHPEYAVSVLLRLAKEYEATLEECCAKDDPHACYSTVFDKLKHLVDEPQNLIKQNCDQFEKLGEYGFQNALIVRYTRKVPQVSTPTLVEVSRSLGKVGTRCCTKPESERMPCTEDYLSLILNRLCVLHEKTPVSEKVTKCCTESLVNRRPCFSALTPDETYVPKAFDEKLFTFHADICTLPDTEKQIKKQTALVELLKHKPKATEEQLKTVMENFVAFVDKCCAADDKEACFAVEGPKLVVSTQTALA
Sequence of Concanavalin-A (Canavalia ensiformis) (P02866 whole entry, looked up): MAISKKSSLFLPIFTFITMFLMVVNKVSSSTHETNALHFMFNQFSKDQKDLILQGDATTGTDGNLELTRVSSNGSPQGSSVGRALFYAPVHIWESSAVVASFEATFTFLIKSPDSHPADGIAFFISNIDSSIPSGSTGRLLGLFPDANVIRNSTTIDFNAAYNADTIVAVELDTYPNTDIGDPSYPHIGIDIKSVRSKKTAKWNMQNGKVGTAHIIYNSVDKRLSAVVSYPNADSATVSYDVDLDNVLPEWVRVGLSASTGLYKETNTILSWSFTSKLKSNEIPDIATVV

Row | SMILES | composite z-score (Albumin (Bos taurus)) | composite Z-score [1] | composite z-score [2] | composite z-score [3] | composite z-score [4] | composite z-score [5] | composite z-score [6] | composite z-score (Sam68 (KHDRBS1)) | composite z-score [7] | composite z-score [8] | composite z-score [9] | composite z-score [10] | composite z-score [11] | composite z-score [12] | composite z-score [13] | composite z-score [14] | z-score [15] | composite z-score (Lefty1) | composite z-score [16] | z-score [17]
1 | CN1C(=O)C2C=CC(C(O)c3ccccc3)N(N3CCCCC3)C2C1=O (stereo not given) | 0.988 | -0.123 (inactive) | 0.237 | 0.0521 | 0.846 | 2.37 | 0.676 | 1.02 | -0.409 | 0.872 | 0.841 | 1.04 | 0.352 | 0.412 | 0.602 | -0.234 | 0.0958 | 0.0104 | 0.573 | -0.136 (inactive)
2 | CCC(CC)C(O)C1C=CC2C(=O)N(c3ccccc3)C(=O)C2N1Nc1ccccc1 (stereo not given) | 0.803 | 0.62 (inactive) | 0.708 | 0.272 | 0.491 | 2.44 | 0.383 | 1.31 | 0.0429 | 1.16 | 1.51 | 1.25 | 0.633 | 1 | 1.06 | 0.514 | -0.117 | 0.858 | 1.03 | -1.9 (inactive)
3 | CN(C)CCCCCCNC(=O)[C@@H]1C[C@@H]2C(=O)N[C@@H](CCCC[N+](C)(C)C)C(=O)N2[C@@H]1c1ccc(O)cc1 | -0.793 | 1.56 (inactive) | 0.164 | -0.231 | 0.797 | 0.125 | 0.246 | 0.794 | 0.918 | 0.898 | 0.486 | -0.396 | 0.678 | -0.335 | 0.82 | 0.825 | -0.147 | 0.798 | 0.427 | -0.882 (inactive)
4 | CCOc1cc(C(O)C2C=CC3C(=O)N(c4ccccc4)C(=O)C3N2Nc2ccc(C(C)C)cc2)ccc1O (stereo not given) | 0.925 | 0.203 (inactive) | 0.15 | -0.0274 | 0.79 | 2.63 | 0.33 | 1.29 | 0.161 | 1.09 | 1.72 | 1.23 | 0.543 | 0.963 | 1.03 | 0.0704 | 0.898 | 0.135 | 1.3 | 0.12 (inactive)
5 | C=C(CCCC)C(=O)CC[C@H](OC(=O)c1cccnc1)c1ccc(OCCO)cc1 | 0.0514 | 0.197 (inactive) | -0.0076 | -0.14 | 0.72 | -0.0099 | 0.022 | 0.567 | 0.191 | -0.421 | 0.631 | 0.474 | 0.819 | 0.0895 | 0.131 | 0.476 | 1.15 | -0.205 | 0.955 | -1.91 (inactive)
6 | CC(CO)N1C(=O)[C@@H]2C3C(=O)OCCC/C=C\[C@H]3OC23C=CCN(CCN2CCOCC2)C(=O)[C@@H]13 (stereo not given in full) | -0.424 | 0.286 (inactive) | -0.21 | -0.147 | 0.366 | -0.463 | -0.277 | 0.191 | -0.0493 | 0.272 | 0.537 | -0.624 | -0.181 | -1.1 | 0.205 | 0.186 | 1.08 | 0.376 | -0.169 | -0.523 (inactive)
7 | C=CC1c2cc(O)c(OC)cc2CCN1Cc1cccc(OC(F)(F)F)c1 (stereo not given) | 0.971 | 0.625 (inactive) | -0.0596 | -0.16 | 0.893 | 3.33 | 0.754 | 0.909 | 0.44 | 0.462 | 1.33 | 0.167 | 0.408 | -0.36 | -0.0223 | -0.43 | -1.03 | -0.145 | 1.01 | 0.454 (inactive)
8 | C=CC[C@]1(C(=O)NCc2ccccc2)N=C(c2ccc(OCCCO)cc2)O[C@H]1c1ccccc1CN=[N+]=[N-] | 0.183 | -0.451 (inactive) | 0.367 | -0.104 | 0.563 | 0.935 | 0.403 | 1.31 | -0.329 | 0.79 | 1.25 | 1.21 | 0.112 | 1.02 | 1.31 | 1.09 | 1.22 | 0.497 | 0.666 | -0.238 (inactive)
9 | NCCCCCCNC(=O)[C@H]1C[C@H]2C(=O)N[C@@H](Cc3ccccc3)C(=O)N2[C@H]1c1cccc(OCCO)c1 | 0.845 | -0.336 (inactive) | 0.0657 | -0.0712 | 0.788 | 0.446 | 0.464 | 0.58 | -0.431 | 1.03 | 0.786 | 0.248 | 0.376 | 0.72 | 1.08 | -0.044 | 0.481 | 0.0358 | 0.961 | 0.0326 (inactive)
10 | NC(=O)[C@@H]1[C@H]2C(=O)O[C@H](c3ccccc3)[C@H](c3ccccc3)N2[C@H](c2ccc(OCCO)cc2)[C@@]12C(=O)Nc1ccc(C#CC3=CCCCC3)cc12 | 0.768 | 2.02 (inactive) | -0.0665 | 0.0086 | 0.647 | 0.558 | 0.0971 | 1.32 | 0.463 | 1.09 | 0.823 | 1.21 | 1.33 | 1.01 | 1.22 | 0.413 | -1.87 | 0.741 | 0.632 | -2.48 (inactive)
11 | CC1CC/C=C\[C@H]2OC34C=CCN(Cn5nnc6ccccc65)C(=O)[C@H]3N(CCCCCO)C(=O)[C@@H]4C2C(=O)O1 (stereo not given in full) | -1.22 | 0.19 (inactive) | -0.236 | -0.106 | 0.548 | 0.737 | 0.434 | 0.479 | -1.75 | -0.845 | 0.429 | -1.48 | -0.281 | -2.26 | -1.16 | -1.69 | 0.114 | -0.425 | 1.24 | 0.932 (inactive)
